According to PubChem BioAssay AID652154 (Broad Institute, 2013):
Out of some 360,000 compounds screened, about 4,200 (1.2%) were called active. Only a selection was taken, and actives are over-represented in it overall. Values without a mark were called inactive.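 Rule for the calls: active = mean replicate inhibition at least 60% with every replicate also reaching 60%; inconclusive = only one of the two criteria is met; inactive = mean below 60% and not all replicates reaching 60%.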

experiment: inhibitors of PAX8-driven TPO luciferase reporter, primary screen, RMG-I cells, single concentration (AID 652154); details: SteadyGlo, 24 h, at 12.6 µM, active compounds read high;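 note: luciferase light reporting Pax8 driven TPO promoter activity; plate controls were median of neutral control wells for no effect and mitoxantrone controls for full effect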

First: O=C(Nc1cc(Cl)cc(Cl)c1)N[C@@H]1CC[C@H](CCNS(=O)(=O)c2cccc(F)c2)O[C@H]1CO
Second: O=C(C[C@@H]1CC[C@@H]2[C@H](COC[C@H](O)CN2C(=O)c2ccncc2)O1)NCc1cc(F)cc(F)c1
The inhibition of the first is higher: 13.6% for the first, -12.3% for the second.

Compared with `COCC#Cc1ccc([C@H]2[C@H]3CN(Cc4ccncc4)CCCCN3[C@H]2CO)cc1`, `COc1ccccc1NC(=O)N1CCCCN2[C@H](CO)[C@H](c3ccc(C#CC4CC4)cc3)[C@@H]2C1` is lower in inhibition: 12.1% for the first, 8.7% for the second.

Going from `COc1cc(OC)cc(C(=O)N[C@H](C(=O)OCC(=O)NC(C)c2ccccc2)C(C)C)c1` (some centres undefined) to `COc1cc(OC)cc(C(=O)N[C@H](C(=O)NNC(=O)c2ccc(Br)cc2)C(C)C)c1`, the inhibition rises from -10.5% to 18.6%.

First: CO[C@H]1CN(C)C(=O)c2cc(NC(=O)c3ccc4c(c3)OCO4)ccc2OC[C@@H](C)N(CCC(F)(F)F)C[C@H]1C
Second: COc1ccccc1NC(=O)N1CC(=O)N2[C@@H](CO)[C@H](c3ccc(C#CC4CC4)cc3)[C@@H]2C1
The inhibition of the first is higher: -3.09% for the first, -15.3% for the second.

First: COc1ccccc1NC(=O)N1CCCCN2[C@H](C1)[C@H](c1ccc(-c3ccccc3)cc1)[C@@H]2CO
Second: O=C(Nc1ccccc1)N1CCCCN2[C@H](CO)[C@@H](c3ccc(C#Cc4ccccn4)cc3)[C@H]2C1
The inhibition of the first is lower: -14.1% for the first, 10.2% for the second.

Compared with `O=C(CC1CC1)N1CC(=O)N2[C@H](CO)[C@H](c3ccc(C#Cc4ccc(F)cc4)cc3)[C@@H]2C1`, `O=C(c1ccc(F)cc1)N1CC(=O)N2[C@H](C1)[C@@H](c1ccc(C#CC3CC3)cc1)[C@@H]2CO` is higher in inhibition: 2.13% for the first, 27.2% for the second.

Compared with `COc1ccccc1NC(=O)N1CC(=O)N2[C@H](CO)[C@H](c3ccc(C#Cc4ccccc4)cc3)[C@H]2C1`, `CC(C)C#Cc1ccc([C@H]2[C@@H](CO)N3CCCCN(C(=O)Nc4ccccc4)C[C@H]23)cc1` is higher in inhibition: -18.8% for the first, 7.15% for the second.

With `COc1cc(OC)cc(C(=O)N[C@H](C(=O)Nc2nc3ccccc3[nH]2)C(C)C)c1` the inhibition was 81.6% (active).
In the case of `O=C(c1ccc(F)cc1)N1CC(=O)N2[C@@H](CO)[C@@H](c3ccc(C#Cc4ccc(F)cc4)cc3)[C@@H]2C1`, the inhibition is reported as 87.7% (active).
In the case of `COc1ccccc1NC(=O)N1CC(=O)N2[C@H](C1)[C@H](c1ccc(C#Cc3ccccc3)cc1)[C@@H]2CO`, the inhibition is reported as 61.7% (active).
For `COc1ccc(C#Cc2ccc([C@H]3[C@@H](CO)N4CCCCN(C(=O)Nc5ccccc5)C[C@H]34)cc2)cc1`, the inhibition was 85.6% (active).
With `COc1ccccc1NC(=O)N1CCCCN2[C@@H](CO)[C@@H](c3ccc(C#Cc4ccccc4)cc3)[C@@H]2C1` the inhibition was 109% (active).
